Experimental data taken from ChEMBL document CHEMBL1157539, “Thousands of chemical starting points for antimalarial lead identification” (Nature, 2010).

Assays:
Format in all cases: functional
[1] = system: Plasmodium falciparum; assay: GSK_TCMDC: Inhibition of Plasmodium falciparum 3D7 in whole red blood cells, using parasite LDH activity as an index of growth. Test compounds present at 2uM
[2] = system: Plasmodium falciparum; assay: GSK_TCMDC: Inhibition of Plasmodium falciparum Dd2 in whole red blood cells, using parasite LDH activity as an index of growth. Test compounds present at 2uM
[3] = system: HepG2; assay: GSK_TCMDC: Percent inhibition of human HepG2 cell line. Test compounds present at 10uM.

Structure (SMILES)	Inhibition [1]	Inhibition [2]	Inhibition [3]
Cc1cc(N2CC=CCC2)nc(NC(=N)Nc2ccc(Br)cc2)n1	98%	41%	10%
COc1ccc(O)c(C(=O)c2cnc3c(c2)c(-c2ccc(F)cc2)c(C#N)c(=O)n3C)c1	92%	14%	7%
CC(C)CCNCc1c(O)ccc2ccccc12	95%	51%	9%
Cc1cccc2nc(-c3ccc(-c4cccc(NC(=O)c5cncn5C)c4)s3)[nH]c12	100%	16%	13%
Cc1cccc(CNc2nccc3[nH]c4ccccc4c23)c1.O=C(O)C(F)(F)F	92%	51%	14%
COc1cc(C)ccc1N1CCN(CCCCNC(=O)c2ccc(NC(=O)c3ccc(Cl)cc3)cc2)CC1	99%	31%	30%
COc1ccc2nccc([C@@H](O)CN3CCC(NCc4cnc5snnc5c4)C(F)C3)c2c1.Cl (stereo partly specified)	83%	88%	13%
NCc1ccc(-c2ccccc2CNC2CCN(Cc3ccccc3)CC2)cc1.O=C(O)C(F)(F)F	94%	3%	20%
O=C(NCC1CCN(CCN2CCc3ccc4c(c3C2)OCO4)CC1)c1ccc(-c2ccc(C(F)(F)F)cc2)cc1	93%	34%	66%
CCNc1cc(C(=O)N[C@@H](Cc2ccccc2)[C@H](O)CNCCC(C)c2ccccc2)cc(N2CCCC2=O)c1.O=C(O)C(F)(F)F (stereo partly specified)	99%	95%	0%
O=C(NC1CCCC1)c1ccc(N2CCC(NCc3cccc(C(F)(F)F)c3)CC2)cc1	87%	75%	11%
CC(C)(C)c1ccc2nccc(Nc3cccc(O)c3)c2c1	99%	100%	8%
Nc1nc(N)c2c(ccc3c2ccn3Cc2ccc(F)cc2)n1	97%	96%	66%
Fc1ccc2[nH]c(-c3cccc(-c4ccc(CNCC5CCCO5)cc4)c3)nc2c1.O=C(O)C(F)(F)F (stereo unspecified)	100%	98%	36%
Cc1ccc(NC(=S)N2CCCN(CCCCCNC(=O)/C=C/c3ccc(Cl)c(Cl)c3)CC2)cc1Cl	93%	5%	14%
Cc1cccc2nc(-c3ccc(-c4cccc(C(=O)NCCN5CCCC5)c4)s3)[nH]c12	94%	2%	22%
CC(COc1ccc2c(c1)OC(C)(C)CC2c1ccccc1)NCC(O)c1cccc(Cl)c1.Cl (stereo unspecified)	98%	96%	1%
CN1CCN(c2ccc(-c3cccc(NC(=O)c4cccc(Cl)c4)c3)nn2)CC1	94%	37%	5%
CCOC(=O)C1=C(C)N=c2sc(=Cc3cc(Cl)ccc3O)c(=O)n2C1c1cc(OC)c(OC)cc1Br (stereo unspecified)	97%	76%	6%
N=C(N)NC(=O)Nc1cc(Cl)c(Cl)c(C(F)(F)F)c1	100%	99%	6%
COc1ccc(CN2CCC(NCc3cccc(-n4ccnc4)c3)CC2)cc1.O=C(O)C(F)(F)F	100%	93%	10%

Structure (SMILES)	Inhibition [1]	Inhibition [2]	Inhibition [3]
Cc1cc(CN2CC[C@H](NC(=O)c3ccc(Cl)c(Cl)c3)C2)ccc1OC1CCN(Cc2ccccc2)CC1.O=C(O)C(F)(F)F	98%	29%	59%
FC(F)(F)c1ccc2[nH]c(-c3cccc(-c4ccc(CNCCc5ccncc5)cc4)c3)nc2c1.O=C(O)C(F)(F)F	99%	100%	23%
SC(=Nc1ccc2c(c1)OCCO2)NN=Cc1ccccn1	82%	33%	55%
CC(C)N1CCC(N(Cc2ccc(-c3ccc(C(F)(F)F)cc3)cc2)C(=O)Cn2c(CCc3cccc(F)c3F)cc(=O)c3cn(C)nc32)CC1.O=C(O)C(O)C(O)C(=O)O	89%	78%	100%
CN(C(=O)c1snnc1-c1ccccc1)C1CCN(CCCCCNC(=O)/C=C/c2ccc(Cl)c(Cl)c2)CC1	96%	58%	44%
Cc1cc(NC(=O)c2cccs2)ccc1OC1CCN(Cc2ccc(F)cc2)C1.O=C(O)C(F)(F)F (stereo unspecified)	95%	92%	0%
Cc1ccc(NC(=O)c2ccc3ncccc3c2)cc1OC1CCN(Cc2ccsc2)C1.O=C(O)C(F)(F)F (stereo unspecified)	88%	49%	5%
O=C(Nc1ccc(Cl)cc1)c1cc(Cl)ccc1NC(=O)C1CCc2ccccc2O1 (stereo unspecified)	98%	63%	1%
Cc1cc(-c2ccc(O)c(CNC3CCCCC3)c2)cnc1N	100%	100%	27%
COc1ccc2ccccc2c1CCCCN1CCN(CC(c2ccc(F)cc2)N2CCC2)CC1.O=C(O)C(F)(F)F (stereo unspecified)	98%	51%	51%
CS(=O)(=O)c1ccc2[nH]c(-c3cc(-c4cccc(F)c4)cnc3N)nc2c1.O=C(O)C(F)(F)F	100%	71%	33%
CCCc1cc(NC2CCN(C)CC2)nc(Nc2cccc(OC)c2)n1	100%	28%	31%
CCOc1c(CNCCCNc2cc(=O)c3ccccc3[nH]2)cc(I)cc1C(C)(C)C.Cl	100%	89%	17%
CN(Cc1cccc(F)c1)C1CCN(c2cc(NC(=O)c3ccc(F)cc3)ccn2)C1.O=C(O)C(F)(F)F (stereo unspecified)	83%	14%	7%
C=CCOC(=O)N1CCC(CNCc2cccc(-c3ccc(-c4nc5cccc(C)c5[nH]4)cc3)c2)C1.O=C(O)C(F)(F)F (stereo unspecified)	100%	82%	24%
O=C(CCC1CCCCC1)NCCNc1cccc2ccccc12	90%	57%	7%
COc1ccc2nccc([C@H](O)CN3CCC(NCc4cc(C)c5c(c4)OCCO5)CC3)c2n1.Cl	96%	35%	12%
CC1(CCc2ccccc2)N=C(N)N=C(N)C1c1ccc(Cl)c(Cl)c1.Cl (stereo unspecified)	98%	39%	19%
N=C(N)Nc1nc(-c2cccc(NCCCCCCCCON3C(N)=NC(N)=NC34CCCCC4)c2)cs1.O=C(O)C(F)(F)F	97%	42%	3%
Cc1ccc(F)c(C(=O)Nc2cccc(-c3nn4ccccc4c3-c3ccnc(Nc4cccc(F)c4)n3)c2)c1F	98%	60%	35%
CN(CCCCCNC(=O)/C=C/c1ccc(Cl)c(Cl)c1)CCc1c[nH]c2ccccc12	91%	18%	40%

Structure (SMILES)	Inhibition [1]	Inhibition [2]	Inhibition [3]
Cl.N#Cc1ccc2c(c1)CCN(CCC1CCC(NC(=O)/C=C/c3c[nH]c4c(Br)cccc34)CC1)CC2 (stereo unspecified)	100%	65%	32%
CCOC(=O)c1ccc2[nH]c(-c3ccc(C(=O)NCc4ccc(C(C)(C)C)cc4)cc3)nc2c1	94%	34%	0%
CN(Cc1ccc(NC(=O)NC2CCN(C(=O)/C=C/c3ccc(Cl)c(Cl)c3)CC2)cc1)C1CCOCC1	96%	14%	9%
COc1cc2nc(NCCn3cccn3)nc(NCCc3ccccc3)c2cc1OC	100%	100%	12%
CC(C)Sc1nc(-c2ccccc2)nc2c1COC(C)(C)C2	98%	41%	2%
Cc1nc(N)nc(N)c1CCCOc1ccccc1Cl	98%	5%	40%
Cc1cc(CNCCCCCNCc2cccc([N+](=O)[O-])c2)ccc1O	98%	0%	14%
O=C(/C=C/c1ccc(Cl)c(Cl)c1)NCCCCCN1CCCN(C(=S)Nc2ccc(Cl)cc2)CC1	86%	10%	7%
COc1cccc2[nH]c(NCCCNCc3cc(Br)cc(Br)c3)nc12	88%	2%	5%
Cc1noc(C)c1-c1cccc(CNCc2ccc(-c3cccc(-c4nc5cccc(C)c5[nH]4)c3)cc2)c1.O=C(O)C(F)(F)F	100%	94%	24%
COc1ccc(CNCCc2cccs2)cc1-c1ccc(S(=O)(=O)NCCN2CCCC2)s1.O=C(O)C(F)(F)F	99%	21%	41%
Fc1ccc2[nH]c(-c3ccc(-c4ccc(CNCCN5CCNCC5)cc4)s3)nc2c1.O=C(O)C(F)(F)F	96%	2%	24%
O=C(Nc1ccc(Oc2ccccc2)cc1)N[C@@H](Cc1ccc(O)cc1)C(=O)NC1CCN(Cc2ccc(O)c([N+](=O)[O-])c2)C1 (stereo partly specified)	100%	0%	0%
Nc1nc(N)c2c(ccc3c2ccn3CCCCO)n1	93%	49%	61%
COc1ccc2nc(C)cc(N/N=C/c3ccccc3[N+](=O)[O-])c2c1	100%	99%	2%
CC(CN)OCn1cnc2c(N)ncnc21.Cl (stereo unspecified)	95%	3%	17%
CN1C(=C2SC(=Nc3ccc4ncccc4c3)N(Cc3ccccc3)C2=O)Sc2ccc(Cl)cc21	99%	75%	4%
COc1cc2c(cc1S(=O)(=O)c1ccc(COc3ccc(C(F)(F)F)cc3)cc1)CNCC2.Cl	100%	89%	32%
CCc1cn(CCOC)c2ccc(C(=O)N[C@@H](Cc3ccccc3)[C@H](O)CNC(C)(C)CCCC(C)C)cc12.O=CO	98%	98%	35%
COc1ccc(CCn2c(=N)c(C(=O)NC3CCCC3)cc3c(=O)n4ccccc4nc32)cc1	99%	34%	11%
